Shown are actives, neighbours in structure and some others; about 0.89% of the full set was active somewhere.
AGP1-GFP MLPCN: modulators of AGP1-GFP expression in yeast TOR pathway, primary screen, cell-based, multiplex flow cytometry, S. cerevisiae, MLPCN library; GFP response vs DMSO, % at 10 µM; 3 h; GFP as percent of DMSO wells; 320,000 tested, 0.02% active;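 active means GFP response relative to DMSO above a set limit, near screen average plus 3 SD, cut at about 150% in these data; inconclusive means fewer than 70 cells counted for the yeast strain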;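 further: median GFP channel fluorescence of the gated AGP1 strain per well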
MEP2 TOR yeast: modulators of MEP2-GFP levels in yeast, primary screen, S. cerevisiae, multiplex flow cytometry, MLPCN library; S. cerevisiae MEP2-GFP strain, 3 h; 100% = DMSO control level; GFP response vs DMSO, % at 10 µM; 330,000 tested, 0.51% active; AID 2016, 2009;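 active means GFP response versus DMSO above a set limit, roughly screen mean plus 3 SD, cut at about 180% in these data; inconclusive means fewer than 70 cells counted for a yeast strain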;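 further: median GFP fluorescence of the barcode-gated MEP2-GFP cells per well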
RPL19A TOR yeast: RPL19A-GFP expression modulators in yeast, primary screen, cell-based, S. cerevisiae, multiplex flow cytometry, MLPCN; percent response vs DMSO, % at 10 µM; 330,000 tested, 0.3% active; S. cerevisiae RPL19A-GFP strain, 3 h; hits give low values;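 active means percent response vs DMSO below 50%; inconclusive means fewer than 70 events counted for the yeast strain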;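 further: median channel GFP fluorescence of the barcoded RPL19A-GFP strain; ratio of sample median GFP to plate DMSO average so 100% = DMSO; lower means less RPL19A-GFP as with rapamycin TOR inhibition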
CIT2-GFP yeast: modulators of CIT2-GFP expression in yeast, primary screen, S. cerevisiae, GFP fusion, multiplex flow cytometry, MLPCN library | S. cerevisiae CIT2-GFP strain, 3 h; 100 means same as DMSO wells | GFP response vs DMSO, % at 10 µM | 320,000 tested, 0.065% active | AID 2029, 2009;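 active means GFP response relative to DMSO above a set limit, near the screen mean plus 3 SD, cut at about 150% in these data; inconclusive means Fewer than 70 cells measured for a yeast strain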;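 further: ratio of well median GFP fluorescence to mean of DMSO wells on the plate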
LAP4-GFP MLPCN: modulators of LAP4-GFP expression in yeast, primary screen, S. cerevisiae, multiplex flow cytometry, MLPCN library; 3 h; median GFP as percent of DMSO wells; GFP response vs DMSO, % at 10 µM; 320,000 tested, 0.34% active; AID 2023, 2009;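 active means GFP response vs DMSO above a set limit, about the screen mean plus 3 SD, cut at about 150% in these data; inconclusive means under 70 cell events counted for the yeast strain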
The depositor's hits bear a star; ? = inconclusive; · = no result given; [ ] = remark or other dose.

SMILES	AGP1-GFP MLPCN	MEP2 TOR yeast	RPL19A TOR yeast	CIT2-GFP yeast	LAP4-GFP MLPCN
COc1cc(SC)ccc1C(=O)NCCCn1ccnc1	?	574.8*[may fluoresce violet]	39.4*[may fluoresce violet]	?	138.4
O=C(OCn1nnc2ccccc2c1=O)C1COc2ccccc2O1 (stereo not given)	111.9	109.4	106.0	109.9	115.2
COCCCN1C(=O)C2C(C(=O)Nc3cc(C)cc(C)c3)C3C=CC2(O3)C1C(=O)NC1CCCCC1 (stereo not given)	56.6	216.7*	62.9	85.9	88.3
O=C(Nc1nc(-c2ccccn2)cs1)c1ccc(Br)s1	17.4	113.8	57.4	?	197.3*[may fluoresce violet]
COc1ccc(C(CNC(=O)Cc2c(F)cccc2Cl)N2CCCCC2)cc1 (stereo not given)	19.3	299.2*[may fluoresce violet]	95.9	?	75.8
CCOC(=O)c1cc2ccc(OC(=O)c3ccco3)cc2oc1=O	?	198.4*[may fluoresce violet]	49.6*[may fluoresce violet]	?	103.8
CC1Sc2ccc(S(=O)(=O)N3CCC(C(=O)N(C)Cc4ccco4)CC3)cc2NC1=O (stereo not given)	108.3	105.3	102.5	107.4	96.0
CCOC(=O)N1CCN(C(=O)Cn2ncn3nc(-c4cccs4)cc3c2=O)CC1	?	468.9*[may fluoresce violet]	25.3*[may fluoresce violet]	?	93.8
CCOC(=O)C1=C(COC(=O)CCOc2cc(C)ccc2C)NC(=O)NC1C (stereo not given)	104.3	102.2	98.8	93.6	103.2
COCCCn1c(=N)c(C(=O)NC2CCCCC2)cc2c(=O)n3ccccc3nc21	?	231.8*[may fluoresce violet]	53.7	?	?
Cc1ccccc1/C=C\c1nc2ccccc2c(=O)[nH]1	89.5	101.5	98.0	92.8	99.6
N=C1/C(=C\c2ccc(Br)o2)C(=O)N=C2SC(CC(=O)N3CCCCC3)=NN12	20.2	151.6	48.0*	108.3	89.9
COc1ccc(N2CCN(C(=O)C3CCCN(S(=O)(=O)c4ccc(F)cc4)C3)CC2)cc1 (stereo not given)	103.2	107.1	114.8	108.6	85.3
COc1ccc(-c2c(-c3ccccc3)n(C)c3ccccc23)cc1	109.3	102.4	104.1	104.1	104.4
CCC(C)n1c(-c2cccs2)nc2nc3ccccc3nc21 (stereo not given)	?	428.6*[may fluoresce violet]	44.1*[may fluoresce violet]	?	82.6
COc1cc2ccc(=O)oc2c(O[C@@H]2O[C@H](CO)[C@@H](O)[C@H](O)[C@H]2O)c1O	?	286.8*[may fluoresce violet]	46.0*[may fluoresce violet]	?	101.6
CN1CCN(/N=C/c2c3ccccc3c(Cl)c3ccccc23)CC1	11.5	145.8	71.9	60.7	162.7*
CC(=O)C(=[N+]=[N-])C(=O)NCc1ccccc1	14.6	209.1*[may fluoresce violet]	97.4	?	89.1
CC1CCCCN1C(=O)C(=O)c1cn(CC(=O)N2CCCC2)c2ccccc12 (stereo not given)	105.6	102.2	92.1	106.3	103.5
O=C(C1=C(O)C(=O)N(CCN2CCOCC2)C1c1ccc(F)cc1)c1cc2ccccc2o1 (stereo not given)	?	158.1	16.2*[may fluoresce violet]	?	69.9
CN(C)/C=C/C(=O)/C=C/c1cn(-c2ncc(C(F)(F)F)cc2Cl)c2ccccc12	?	232.3*[may fluoresce violet]	41.5*[may fluoresce violet]	?	82.2
O=C(N/N=C/c1ccc(-c2ccc(Br)cc2)o1)c1ccc2c(c1)OCO2	90.0	91.1	91.9	84.2	162.0*
O=C1OCCC1Sc1nnc(-c2ccco2)o1 (stereo not given)	107.7	102.4	98.2	102.2	112.8
CCOc1cc(C(=S)N2CCCCC2)ccc1OS(=O)(=O)c1ccc(Cl)cc1	72.5	82.2	78.8	73.2	208.6*
CC1CC(O)(CC(O)(c2ccccc2)c2ccccc2)C(C)CN1C (stereo not given)	?	251.3*[may fluoresce violet]	65.4	?	74.8
O=C(Cc1ccccc1)N/N=C/c1cccn1-c1ccc([N+](=O)[O-])cc1	?	184.9*[may fluoresce violet]	31.8*[may fluoresce violet]	?	?
COc1cc2cc(CN(C(=O)Nc3ccccc3)C3CCCC3)c(=O)[nH]c2cc1OC	?	379.1*[may fluoresce violet]	38.5*[may fluoresce violet]	?	100.3
COc1ccc(NC(=S)NCCN2CCOCC2)cc1	?	419.0*[may fluoresce violet]	18.8*[may fluoresce violet]	?	115.7
COc1cccc(NC(=O)c2ccc3nsnc3c2)c1	93.7	107.3	97.5	96.7	107.0
